# PP1 inh – PP1-alpha phosphatase inhibitors, primary screen, counter-screen for PP5 inhibitor project, biochemical, fluorescence, OMFP substrate, single point. Serine/threonine-protein phosphatase PP1-alpha catalytic subunit (Homo sapiens), P62136. purified PP1alpha. inhibition, % at 6.7 µM. actives 0.9% (n = 320,000). AID 2235, 2010;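 active = inhibition above the mean inhibition of all tested compounds plus 3 SD, computed separately for each screening campaign, cut at about 15% in these data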
# PP5 primary – PP5 phosphatase inhibitors, primary screen, biochemical, fluorescence | purified PP5c, OMFP substrate fluorescence | inhibition, % at 6.7 µM | actives 0.18% (n = 320,000);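 active = inhibition above the campaign's mean inhibition across all tested compounds plus 3 SD, cut at about 9.5% in these data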;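 also: 0% = DMSO only and 100% = 100 µM cantharidin control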
# Target sequence (P53041 whole entry, looked up): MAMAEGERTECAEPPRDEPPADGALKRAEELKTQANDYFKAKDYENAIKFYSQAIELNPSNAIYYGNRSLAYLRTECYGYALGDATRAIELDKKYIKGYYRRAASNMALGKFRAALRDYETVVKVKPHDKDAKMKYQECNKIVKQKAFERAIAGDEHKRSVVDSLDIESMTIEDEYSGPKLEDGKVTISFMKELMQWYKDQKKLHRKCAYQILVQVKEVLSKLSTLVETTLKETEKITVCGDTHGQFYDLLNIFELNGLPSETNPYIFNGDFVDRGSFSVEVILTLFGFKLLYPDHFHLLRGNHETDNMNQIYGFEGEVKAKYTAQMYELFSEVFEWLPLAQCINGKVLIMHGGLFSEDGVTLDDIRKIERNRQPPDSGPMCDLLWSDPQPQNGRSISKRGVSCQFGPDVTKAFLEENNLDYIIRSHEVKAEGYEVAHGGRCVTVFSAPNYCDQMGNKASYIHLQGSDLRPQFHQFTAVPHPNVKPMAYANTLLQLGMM
# PAFAH1B3 inh – PAFAH1B3 enzyme inhibitors, primary screen, biochemical, fluorescence polarization, human; recombinant PAFAH1B3, FP-rhodamine probe; actives 0.28% (n = 340,000); inhibition, % at 3.39 µM; Platelet-activating factor acetylhydrolase IB subunit alpha1 (Homo sapiens), Q15102;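 active = inhibition above the screen-wide average of all tested compounds plus 3 SD, cut at about 25% in these data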;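 also: 0% = enzyme with DMSO only and 100% = wells lacking PAFAH1B3 protein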
# pPAFAH FP inh – pPAFAH enzyme inhibitors, primary screen, biochemical, fluorescence polarization, human. inhibition, % at 3.39 µM. recombinant pPAFAH, FP-rhodamine probe fluorescence polarization. actives 1.5% (n = 330,000);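 active = inhibition above the mean inhibition across the screen plus 3 SD, cut at about 25% in these data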;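 also: inhibitors block binding of the rhodamine activity-based probe so polarization drops; 0% = enzyme with DMSO and 100% = wells lacking pPAFAH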
# PAFAH1B2 inh – PAFAH1B2 enzyme inhibitors, primary screen, biochemical, fluorescence polarization, human; actives 1.2% (n = 340,000); Platelet-activating factor acetylhydrolase IB subunit alpha2 (Homo sapiens), P68402; AID 492953, 2010; inhibition, % at 3.39 µM; recombinant PAFAH1B2, FP-rhodamine activity probe;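 active = inhibition above the mean of all tested compounds plus 3 SD, cut at about 24% in these data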;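 also: 0% = enzyme with DMSO and 100% = wells lacking PAFAH1B2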
# PAFAH2 FP inh – PAFAH2 enzyme inhibitors, primary screen, biochemical, fluorescence polarization, human | Platelet-activating factor acetylhydrolase 2, cytoplasmic (Homo sapiens), Q99487 | recombinant PAFAH2, FP-rhodamine activity probe | inhibition, % at 3.39 µM | actives 0.99% (n = 340,000) | AID 492956, 2010;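 active = inhibition above the mean over all tested compounds plus 3 SD, cut at about 30% in these data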;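 also: inhibitors block probe labeling of enzyme so polarization drops; 0% = enzyme with DMSO and 100% = wells lacking PAFAH2 protein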
# PAFAH2 confirm – PAFAH2 enzyme inhibitors, confirmation, biochemical, fluorescence polarization, human. shares compounds with PAFAH2 FP inh. recombinant PAFAH2, FP-rhodamine activity probe. inhibition, % at 3.39 µM. actives 65% (n = 2,300). AID 493030, 2011;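 active = mean inhibition over three repeats above a set limit taken from the earlier primary screen, cut at about 30% in these data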;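 also: inhibitor blocks binding of rhodamine activity probe so polarization falls; 0% = enzyme with DMSO and 100% = wells lacking PAFAH2 protein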
# * = called active by the depositor; x = not tested or not shown. Hits are enriched below; roughly 3.4% of the tested compounds scored in any of these assays.
SMILES,PP1 inh,PP5 primary,PAFAH1B3 inh,pPAFAH FP inh,PAFAH1B2 inh,PAFAH2 FP inh,PAFAH2 confirm
Cc1cc(=O)oc2c1ccc1oc(/C(=N/O)c3ccccc3)c(C)c12,2,5,-5,4,-2,37*,29
O=C(NC(=S)NCCc1ccccn1)c1ccco1,4,2,6,-1,2,5,x
Cc1ccc(C(=O)OCC(=O)Nc2ccccc2)cc1NC(=O)c1ccco1,3,-3,1,8,-7,82*,81*
CC(C)N(Cc1ccccc1)C(=O)CN1C(=O)NC2(CCCc3ccccc32)C1=O (stereo not drawn),-2,-1,-2,6,15,-4,x
COc1ccccc1CNC(=O)COC(=O)c1ccc(N2CCCC2=O)cc1,0,0,7,0,8,60*,46*
COc1ccc(NC(=O)Nc2c(SC)nsc2SC)cc1,-3,-4,-4,-9,6,7,x
O=C(COC(=O)c1ccccc1F)NC1CCCC1,-3,1,4,16,3,64*,60*
Cc1ccc(S(=O)(=O)NCCSc2ncccn2)cc1,4,-1,3,1,7,10,x
CC[n+]1c(/C=C/Nc2ccccc2)sc2ccccc21,0,3,-5,-13,-11,-25,x
Cc1ccc(C(=O)O/N=C(\N)Cc2cccs2)cc1[N+](=O)[O-],-2,0,5,13,3,36*,12
O=C(N/C=C/c1ccco1)NCc1ccccc1,3,2,-3,22,-5,9,x
Cc1nc(S/C(=C/c2ccc(-c3cccc(Cl)c3)o2)C(=O)O)n[nH]1,5,0,6,6,21,46*,32*
CCN(CC)S(=O)(=O)c1ccc2c(c1)nc(CCC(=O)OCC(=O)Nc1cc(Cl)cc(Cl)c1)n2C,1,7,-15,6,-4,73*,84*
COc1ccc(C(=O)ON=C2CCN(C)CC2)cc1,-4,2,1,3,5,75*,63*
CN(/N=C/c1cc([N+](=O)[O-])ccc1O)c1ccccc1,2,0,8,7,0,35*,31*
O=C(O)CSc1ncnc2scc(-c3ccccc3)c12,0,-2,-4,2,8,4,x
N#Cc1c(-c2ccco2)cc(C2CC2)nc1N,2,-2,2,8,-1,-4,x
O=S(=O)(NCc1ccccc1)NCc1ccccc1,2,2,6,5,1,8,x
O=C1NC(=S)S/C1=C\C=C\c1ccc([N+](=O)[O-])o1,x,x,17,x,9,43*,27
Clc1cccc(Cl)c1CSc1nnc2ccccn12,0,-1,2,1,7,6,x
O=C(Nc1nnc(C2=COCCO2)o1)c1ccc(S(=O)(=O)N2CCOCC2)cc1,12,0,2,-6,8,-2,x
O=C(COC(=O)/C=C/c1ccc(OC(F)F)cc1)NC1CCCCCCC1,0,1,3,0,2,66*,71*
Cc1ccc(C(=O)OCC(=O)Nc2ncc(Cl)cc2Cl)cc1NC(=O)c1ccco1,-1,0,9,10,1,42*,41*
Cc1oc(-c2ccccc2)nc1C(=O)Nc1nccs1,1,1,3,7,4,32*,1
Cc1ccc2[nH]c(O)c(N=Nc3nc4ccccc4s3)c2c1,-2,0,-2,0,5,55*,36*
SMILES,PP1 inh,PP5 primary,PAFAH1B3 inh,pPAFAH FP inh,PAFAH1B2 inh,PAFAH2 FP inh,PAFAH2 confirm
O=C(c1ccc([N+](=O)[O-])cc1)N1CCSC1c1ccccc1 (stereo not drawn),1,-1,-1,6,13,7,x
O=C(Cc1ccc(Cl)cc1)NC1CCCCCC1,-1,2,1,6,6,0,x
N#Cc1ccccc1NC(=O)COC(=O)/C=C/c1ccc(S(=O)(=O)N2CCOCC2)cc1,x,x,5,6,2,51*,31*
Cc1cc(S(=O)(=O)Nc2ccc(C(=O)NCC3CCCO3)cc2)ccc1F (stereo not drawn),x,x,x,3,x,x,x
COc1ccc(-c2cc(C(=O)NN)n(-c3ccccc3)n2)cc1,6,-2,5,-11,2,1,x
Cc1ccc(N2CCN(C(=O)CNS(=O)(=O)c3ccc(Br)s3)CC2C)cc1 (stereo not drawn),7,6,5,3,12,36*,24
CCNC(=S)N1CCN(CCN=CC2=C(O)CC(c3ccco3)CC2=O)CC1 (stereo not drawn),-1,-3,-4,-1,0,-1,x
COc1cc(/C=C/C(=O)OCC(=O)Nc2cc(S(=O)(=O)N3CCCC3)ccc2Cl)cc(OC)c1OC,x,x,6,8,0,31*,26
CCc1ccc(OCC(=O)NN2Cc3ccccc3C2=N)cc1,2,-1,6,2,5,7,x
Cc1ccc(S(=O)(=O)N(C)C)cc1NC(=O)COC(=O)c1ccc(Cl)cc1,2,-1,10,6,6,35*,26
COc1ccc(/C=C/C(=O)OCC(=O)NCc2ccccc2)cc1OC,-1,3,7,3,4,50*,47*
COc1ccc2oc(C(=O)OCC(=O)Nc3ccccc3)c(C)c2c1,-3,0,8,10,0,61*,52*
O=C(C(Cl)Cl)N1CCN(Cc2ccccc2)CC1,0,0,4,0,2,1,x
Cc1cccnc1NC(=O)CNC(=O)c1sc2ccccc2c1Cl,-4,6,10,1,9,3,x
CC(C)=CC(=O)OCC(=O)Nc1cc([N+](=O)[O-])ccc1F,-1,2,0,-8,-8,62*,68*
O=C(Nc1ccc(OC(F)(F)F)cc1)c1ccc2nc[nH]c2c1,4,3,6,2,4,-4,x
COc1ccc2[nH]c(=O)c(CN(Cc3cccs3)S(=O)(=O)c3cccc4nsnc34)cc2c1,-1,1,-1,3,0,-1,x
CC1(OC(=O)C2CCCC2)C(=O)C=C2C=C(c3ccsc3)N(CC3CC3)C=C2C1=O (stereo not drawn),1,-7,16,-3,3,0,x
COC(=O)Cn1c(=O)c2c(nc3n2CCCN3Cc2ccccc2)n(C)c1=O,-2,0,7,6,6,4,x
